ChEMBL document CHEMBL3988442, “University of Dundee, Small-Polar-MMV Screening Library” (2021)
Entries with a potency or affinity are not part of this list.

Target: Protein translocase subunit SecA (Escherichia coli (strain K12)) (UniProt P10408)
Assay: Assay to Identify E. coli SecA ATPase Inhibitors
Type: functional
Design: scale not given: direction of the effect not stated beside the values
Conditions: 30 µM

Sequence of Protein translocase subunit SecA (Escherichia coli (strain K12)) (P10408 whole entry): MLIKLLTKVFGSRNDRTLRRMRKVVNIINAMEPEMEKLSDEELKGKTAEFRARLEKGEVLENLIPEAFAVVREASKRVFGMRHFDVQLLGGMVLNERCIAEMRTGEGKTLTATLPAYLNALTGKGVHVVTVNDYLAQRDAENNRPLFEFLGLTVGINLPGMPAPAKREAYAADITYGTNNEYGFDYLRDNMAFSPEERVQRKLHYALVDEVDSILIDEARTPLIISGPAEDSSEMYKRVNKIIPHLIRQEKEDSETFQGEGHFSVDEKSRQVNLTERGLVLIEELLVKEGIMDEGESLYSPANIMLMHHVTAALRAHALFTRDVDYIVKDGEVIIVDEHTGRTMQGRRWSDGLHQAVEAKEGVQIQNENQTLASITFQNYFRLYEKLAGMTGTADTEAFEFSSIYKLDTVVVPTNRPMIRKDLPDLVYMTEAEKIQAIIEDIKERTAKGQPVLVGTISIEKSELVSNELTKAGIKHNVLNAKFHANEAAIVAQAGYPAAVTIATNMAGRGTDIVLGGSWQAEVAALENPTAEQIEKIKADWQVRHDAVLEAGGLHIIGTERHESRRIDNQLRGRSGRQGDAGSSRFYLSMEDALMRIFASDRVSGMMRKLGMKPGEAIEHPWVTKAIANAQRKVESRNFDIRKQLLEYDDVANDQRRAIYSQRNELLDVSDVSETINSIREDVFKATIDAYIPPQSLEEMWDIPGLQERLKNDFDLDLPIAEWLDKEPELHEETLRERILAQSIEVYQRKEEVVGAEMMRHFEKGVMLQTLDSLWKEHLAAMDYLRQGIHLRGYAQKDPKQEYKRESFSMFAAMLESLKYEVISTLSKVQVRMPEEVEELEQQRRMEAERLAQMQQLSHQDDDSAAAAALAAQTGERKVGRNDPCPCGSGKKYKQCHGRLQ

Structure (SMILES)	Percent Effect
CC(C)NC(=O)Cn1cc(-c2ccccc2)cn1	-1.92%
Cc1nn(C)c(C)c1C1COCCN1C(=O)c1ccccc1 (stereo not given)	-2.83%
O=C(N1CCCO1)[C@@]12CCO[C@@H]1CCN(C1CCCCC1)C2	-5.99%
CC(C(=O)NCc1ccc(N2CCNC(=O)C2)cc1)n1cncn1 (stereo not given)	-6.76%
Cn1cc(CCNC(=O)NCc2nnc3n2CCC3)cn1	-2.08%
CO[C@H]1CN(Cc2cccc(C#N)c2)[C@@H]2COC[C@H]12	-3.41%
CC(NC(=O)c1nc(=O)[nH][nH]1)c1ccc(OCC2CC2)c(F)c1 (stereo not given)	-5.77%
c1ccc(-c2noc(CN3CCC(c4ccn[nH]4)CC3)n2)cc1	1.64%
Cc1csc(N2CCN(C(=O)CCn3cncn3)CC2)n1	-2.99%
Cc1cc(C2CCCN(C(=O)c3cnn(C)c3)C2)ccn1 (stereo not given)	-5.39%
CCN(CC)CCNC(=O)c1cnc(C(C)(C)C)s1	-3.73%
CCC(=O)Nc1nnc(CCOc2cccc(OC)c2)s1	-4.51%
CCCn1[nH]cc/c1=N\C(=O)CN1CCCC1c1c(C)nn(C)c1C (stereo not given)	-4.29%
O=C(c1ccnnc1)N1C[C@H](Oc2cccnc2)[C@H]2OCCC[C@H]21	-5.64%
COc1ccc(CN2CCC(O)CC2)c(OC)c1	-2.06%
CS(=O)(=O)Cc1cccc(C(=O)NCC2Cc3ccccc3O2)c1 (stereo not given)	-4.91%
O=C(CCc1cccs1)N1CCCCC1Cn1cccn1 (stereo not given)	-6.87%
CCOc1ccccc1OC1CCN(C(=O)c2ccc(=O)[nH]n2)CC1	-2.99%
CN(C)CCNC(=O)c1ccc(OC2CCN(S(C)(=O)=O)CC2)c(Cl)c1	-6.99%
N#Cc1ccc(C(=O)N2CCn3c(Cn4cccn4)cnc3C2)cc1	-4.62%

Structure (SMILES)	Percent Effect
Cn1ccc(C(=O)NC2CCC23CCN(C(=O)c2ccncc2)CC3)c1 (stereo not given)	3.11%
CNC(=O)[C@H]1C[C@H]2OCC[C@H]2N(Cc2cccc3ccccc23)C1	-2.27%
COc1ccc(OCCCN2CCOC(Cn3cccn3)C2)cc1 (stereo not given)	-8.28%
Cc1nc2ccccc2nc1CN1CCCC1c1c(C)nn(C)c1C (stereo not given)	-4.48%
CCN(Cc1cccc(Cl)c1)Cc1nc2c(cnn2C)c(=O)[nH]1	-5.2%
O=C(CN1CCCC1Cn1cncn1)NCCOc1cccc(F)c1 (stereo not given)	-4.88%
COc1ccc(CCN2CCN(C(=O)c3scnc3C)CC2)cc1	-2.7%
O=C(c1ccnnc1)N1C[C@@H](OCC2CCCC2)[C@H]2OCCC[C@H]21	-7.56%
CCc1ccc(CCC(=O)N2CCOCC2c2ncon2)cc1 (stereo not given)	2.75%
CC(C)CN(C)c1ccc(C(=O)N2CCCC2c2cnn(C)c2)cn1 (stereo not given)	-0.585%
COc1ccc(CNCC(C)Oc2ccccn2)cc1Br (stereo not given)	0.219%
CCc1nc(C2CCCN2CC(=O)Nc2c(C)nn(C)c2C)no1 (stereo not given)	-2.75%
Cn1c(Cn2cccn2)nnc1C1CCCN(c2ccncc2)C1 (stereo not given)	-2.64%
CN(C)C(=O)N1CCC2(CCCN(Cc3cnn(C)c3)C2)C1 (stereo not given)	-3.04%
O=C(C1=CCCC1)N1CCC[C@]2(C[C@@H](Oc3ncccc3F)CO2)C1	-0.607%
Cn1ccc(C(=O)NC2CCC23CCN(C(=O)N2CCCC2)CC3)c1 (stereo not given)	-3.06%
Cc1cc(C)c2nc(CN3CCOC(CCO)C3)cc(O)c2c1 (stereo not given)	-2.9%
CNS(=O)(=O)c1ccc(C(=O)NC2CCc3nc(C)cn3C2)o1 (stereo not given)	-4.88%
O=C(CN1CCC(C(=O)c2cc(F)ccc2F)CC1)NC1CCCC1	-10.1%
Cc1ncsc1CCC(=O)NCc1cc2n(n1)CCN(C(=O)N(C)C)C2	-0.664%

Target: T1, Ubiquitin-activating enzyme e1, putative (Leishmania donovani (strain BPK282A1)) (UniProt E9BSI1)
T1 sequence (whole entry): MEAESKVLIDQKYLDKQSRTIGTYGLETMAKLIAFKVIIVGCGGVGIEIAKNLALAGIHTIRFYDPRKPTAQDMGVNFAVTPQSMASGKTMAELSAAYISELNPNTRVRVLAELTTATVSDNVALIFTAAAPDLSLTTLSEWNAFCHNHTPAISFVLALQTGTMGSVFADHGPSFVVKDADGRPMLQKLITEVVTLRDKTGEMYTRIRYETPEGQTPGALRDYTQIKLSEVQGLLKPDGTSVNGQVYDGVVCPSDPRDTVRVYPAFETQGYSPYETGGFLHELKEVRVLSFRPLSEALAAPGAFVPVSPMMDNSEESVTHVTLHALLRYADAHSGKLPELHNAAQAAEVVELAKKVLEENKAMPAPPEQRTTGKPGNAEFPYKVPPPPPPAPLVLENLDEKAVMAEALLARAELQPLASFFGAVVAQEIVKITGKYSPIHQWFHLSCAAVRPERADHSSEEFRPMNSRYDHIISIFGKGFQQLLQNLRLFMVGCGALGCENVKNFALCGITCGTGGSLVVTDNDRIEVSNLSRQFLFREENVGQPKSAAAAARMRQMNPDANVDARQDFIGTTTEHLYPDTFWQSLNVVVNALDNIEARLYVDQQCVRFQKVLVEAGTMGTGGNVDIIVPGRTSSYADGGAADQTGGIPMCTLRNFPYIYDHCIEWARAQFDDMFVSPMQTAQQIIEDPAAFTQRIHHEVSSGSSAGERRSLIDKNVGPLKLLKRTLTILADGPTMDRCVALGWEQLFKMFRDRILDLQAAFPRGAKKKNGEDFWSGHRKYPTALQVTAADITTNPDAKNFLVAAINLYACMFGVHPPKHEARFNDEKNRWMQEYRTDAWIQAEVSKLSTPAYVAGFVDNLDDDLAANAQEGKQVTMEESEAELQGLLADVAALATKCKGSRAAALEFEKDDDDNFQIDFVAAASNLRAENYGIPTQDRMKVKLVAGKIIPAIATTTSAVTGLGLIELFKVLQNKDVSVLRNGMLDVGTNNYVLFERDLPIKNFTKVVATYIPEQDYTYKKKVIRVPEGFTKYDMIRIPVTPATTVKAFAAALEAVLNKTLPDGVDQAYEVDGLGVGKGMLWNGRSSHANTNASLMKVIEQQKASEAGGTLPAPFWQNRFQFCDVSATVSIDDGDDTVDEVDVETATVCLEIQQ
Assay: Leishmania donovani Ubiquitin Activating Enzyme (LdE1)
Type: functional
Design: scale not given: direction of the effect not stated beside the values
Conditions: 30 µM

Structure (SMILES)	Percent Effect
CC(C)NC(=O)Cn1cc(-c2ccccc2)cn1	6.33%
Cc1nn(C)c(C)c1C1COCCN1C(=O)c1ccccc1 (stereo not given)	5.2%
O=C(N1CCCO1)[C@@]12CCO[C@@H]1CCN(C1CCCCC1)C2	16%
CC(C(=O)NCc1ccc(N2CCNC(=O)C2)cc1)n1cncn1 (stereo not given)	26%
Cn1cc(CCNC(=O)NCc2nnc3n2CCC3)cn1	15.2%
CO[C@H]1CN(Cc2cccc(C#N)c2)[C@@H]2COC[C@H]12	8%
CC(NC(=O)c1nc(=O)[nH][nH]1)c1ccc(OCC2CC2)c(F)c1 (stereo not given)	10.5%
c1ccc(-c2noc(CN3CCC(c4ccn[nH]4)CC3)n2)cc1	-8.11%
Cc1csc(N2CCN(C(=O)CCn3cncn3)CC2)n1	17.7%
Cc1cc(C2CCCN(C(=O)c3cnn(C)c3)C2)ccn1 (stereo not given)	9.46%
CCN(CC)CCNC(=O)c1cnc(C(C)(C)C)s1	0%
CCC(=O)Nc1nnc(CCOc2cccc(OC)c2)s1	-6.67%
CCCn1[nH]cc/c1=N\C(=O)CN1CCCC1c1c(C)nn(C)c1C (stereo not given)	2.7%
O=C(c1ccnnc1)N1C[C@H](Oc2cccnc2)[C@H]2OCCC[C@H]21	0%
COc1ccc(CN2CCC(O)CC2)c(OC)c1	0%
CS(=O)(=O)Cc1cccc(C(=O)NCC2Cc3ccccc3O2)c1 (stereo not given)	5.48%
O=C(CCc1cccs1)N1CCCCC1Cn1cccn1 (stereo not given)	10.4%
CCOc1ccccc1OC1CCN(C(=O)c2ccc(=O)[nH]n2)CC1	13.2%
CN(C)CCNC(=O)c1ccc(OC2CCN(S(C)(=O)=O)CC2)c(Cl)c1	18.9%
N#Cc1ccc(C(=O)N2CCn3c(Cn4cccn4)cnc3C2)cc1	2.67%

Structure (SMILES)	Percent Effect
Cn1ccc(C(=O)NC2CCC23CCN(C(=O)c2ccncc2)CC3)c1 (stereo not given)	11%
CNC(=O)[C@H]1C[C@H]2OCC[C@H]2N(Cc2cccc3ccccc23)C1	10.4%
COc1ccc(OCCCN2CCOC(Cn3cccn3)C2)cc1 (stereo not given)	3.8%
Cc1nc2ccccc2nc1CN1CCCC1c1c(C)nn(C)c1C (stereo not given)	1.27%
CCN(Cc1cccc(Cl)c1)Cc1nc2c(cnn2C)c(=O)[nH]1	15.6%
O=C(CN1CCCC1Cn1cncn1)NCCOc1cccc(F)c1 (stereo not given)	0%
COc1ccc(CCN2CCN(C(=O)c3scnc3C)CC2)cc1	10.5%
O=C(c1ccnnc1)N1C[C@@H](OCC2CCCC2)[C@H]2OCCC[C@H]21	8.11%
CCc1ccc(CCC(=O)N2CCOCC2c2ncon2)cc1 (stereo not given)	-8.11%
CC(C)CN(C)c1ccc(C(=O)N2CCCC2c2cnn(C)c2)cn1 (stereo not given)	5.26%
COc1ccc(CNCC(C)Oc2ccccn2)cc1Br (stereo not given)	17.3%
CCc1nc(C2CCCN2CC(=O)Nc2c(C)nn(C)c2C)no1 (stereo not given)	0%
Cn1c(Cn2cccn2)nnc1C1CCCN(c2ccncc2)C1 (stereo not given)	2.7%
CN(C)C(=O)N1CCC2(CCCN(Cc3cnn(C)c3)C2)C1 (stereo not given)	0%
O=C(C1=CCCC1)N1CCC[C@]2(C[C@@H](Oc3ncccc3F)CO2)C1	-5.48%
Cn1ccc(C(=O)NC2CCC23CCN(C(=O)N2CCCC2)CC3)c1 (stereo not given)	16.2%
Cc1cc(C)c2nc(CN3CCOC(CCO)C3)cc(O)c2c1 (stereo not given)	2.7%
CNS(=O)(=O)c1ccc(C(=O)NC2CCc3nc(C)cn3C2)o1 (stereo not given)	7.89%
O=C(CN1CCC(C(=O)c2cc(F)ccc2F)CC1)NC1CCCC1	-5.26%
Cc1ncsc1CCC(=O)NCc1cc2n(n1)CCN(C(=O)N(C)C)C2	1.39%
